Results on 11 compounds are retold here after PubChem BioAssay.

The structures appear in SMILES notation. Active and inactive are the calls of the source. Unless noted, how the calls were made is not given here.

Experiment [1] in a line: HepG2 liver cancer cell viability effects, profiling panel, resazurin fluorescence, 24 h, PK04 Diversity Set (AID 1172). Further: test concentration not given here. The conditions noted are these: higher = more signal.
Experiment [2] is described as follows: basal S. cerevisiae growth modulation, no modifier, primary screen, OD600, strain BY4716, 24 h, basal condition (AID 1173). The conditions noted are these: OD600, 24 h, higher = more signal, called active from +8 up or from −8 down.
Experiment [3] is described as follows: MM1S myeloma cell viability, profiling panel, resazurin fluorescence, basal, 24 h, PK04 Diversity Set (AID 1174).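 Further: MM1S multiple myeloma cell line; test concentration not given here.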 The note with it: higher = more signal, called active from +8 up or from −8 down.
Experiment [4] addresses Dihydroorotate dehydrogenase (quinone), mitochondrial (Plasmodium falciparum (isolate 3D7)) (UniProt Q08210). Kind of experiment: PfDHODH enzyme inhibitors, primary screen, biochemical, C-terminal His tag, absorbance 600 nm (AID 1175).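 Further: recombinant parasite enzyme with a five histidine tag at its C terminus; test concentration not given here.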 The note with it: DCIP absorbance 600 nm, higher = more signal, called active from +8 up or from −8 down.
A short description of experiment [5]: P. aeruginosa biofilm formation inhibitors, primary screen, strain PAO1, LB-PBS medium, absorbance 600 nm (AID 1176). Further: test concentration not given here. The note with it: P. aeruginosa PAO1 growth/biofilm, A600, 12 h; higher = more signal.
The nature of experiment [6]: S. cerevisiae RM11-1a growth modifiers, primary screen, strain RM11-1a, OD600, basal, 24 h (AID 1177).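 Further: cultures grown under basal conditions with no added stressor; test concentration not given here.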 The conditions noted are these: OD600, 24 h, higher = more signal, called active from +8 up or from −8 down.
A short description of experiment [7]: E. coli acrAB mutant growth effects, primary screen, E. coli filamentation inducers, strain DRC39, OD650, 24 h (AID 1178).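 Further: growth measured as culture turbidity by optical density at 650 nm; test concentration not given here.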 The conditions noted are these: higher = more signal, called active from +8 up or from −8 down.
Experiment [8] is described as follows: E. coli acrAB mutant growth effects, primary screen, E. coli filamentation inducers, strain DRC39, OD650, 48 h (AID 1179).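 Further: screen aims at cell division blockers that make cells filament.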 The conditions noted are these: E. coli DRC39 delta-acrAB growth, higher = more signal, called active from +8 up or from −8 down.
A short description of experiment [9]: RPMI8226 myeloma cell viability, profiling panel, resazurin fluorescence, basal, 24 h, PK04 Diversity Set (AID 1180).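 Further: RPMI8826 multiple myeloma cell line at 5000 cells per well; test concentration not given here.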 The conditions noted are these: higher = more signal.
Experiment [10] concerns the target E3 ubiquitin-protein ligase XIAP (Homo sapiens) (UniProt P98170). Briefly: XIAP binders, primary screen, biophysical, small-molecule microarray, fluorescence 635 nm (AID 1181).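 Further: score merges 667 nm emission and signal to noise over triplicate slides.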 The note with it: small-molecule microarray binding, higher = more signal.

Sequence of Dihydroorotate dehydrogenase (quinone), mitochondrial (Plasmodium falciparum (isolate 3D7)) (Q08210 whole entry, looked up): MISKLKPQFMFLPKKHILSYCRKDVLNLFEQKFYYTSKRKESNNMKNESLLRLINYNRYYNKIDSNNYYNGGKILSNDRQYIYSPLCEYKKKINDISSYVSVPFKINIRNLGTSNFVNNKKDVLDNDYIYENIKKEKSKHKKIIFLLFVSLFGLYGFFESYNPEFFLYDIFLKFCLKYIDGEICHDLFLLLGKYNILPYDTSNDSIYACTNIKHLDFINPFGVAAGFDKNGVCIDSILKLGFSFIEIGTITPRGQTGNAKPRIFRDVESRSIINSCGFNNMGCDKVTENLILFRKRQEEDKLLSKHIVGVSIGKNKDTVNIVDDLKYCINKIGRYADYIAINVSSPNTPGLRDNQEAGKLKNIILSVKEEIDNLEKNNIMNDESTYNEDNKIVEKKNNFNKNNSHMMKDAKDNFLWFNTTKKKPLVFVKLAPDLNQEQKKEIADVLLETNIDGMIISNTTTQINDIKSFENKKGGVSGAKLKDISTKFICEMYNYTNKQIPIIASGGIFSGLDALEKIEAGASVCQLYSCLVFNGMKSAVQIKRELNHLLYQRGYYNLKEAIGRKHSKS
Sequence of E3 ubiquitin-protein ligase XIAP (Homo sapiens) (P98170 whole entry, looked up): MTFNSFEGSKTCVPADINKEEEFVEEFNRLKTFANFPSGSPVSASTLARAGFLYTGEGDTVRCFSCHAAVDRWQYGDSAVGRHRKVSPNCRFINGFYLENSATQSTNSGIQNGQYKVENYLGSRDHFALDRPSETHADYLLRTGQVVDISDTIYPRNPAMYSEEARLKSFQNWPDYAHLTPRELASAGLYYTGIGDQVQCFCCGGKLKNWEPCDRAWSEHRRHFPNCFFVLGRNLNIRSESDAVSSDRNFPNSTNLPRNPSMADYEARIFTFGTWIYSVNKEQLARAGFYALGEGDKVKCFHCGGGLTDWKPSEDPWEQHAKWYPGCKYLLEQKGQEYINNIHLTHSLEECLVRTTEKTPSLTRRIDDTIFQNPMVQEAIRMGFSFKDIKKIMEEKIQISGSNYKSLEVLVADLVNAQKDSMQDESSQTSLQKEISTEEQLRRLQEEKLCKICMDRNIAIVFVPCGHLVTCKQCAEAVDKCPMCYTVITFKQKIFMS

Consider `[N-]=[N+]=NCc1ccccc1C[C@]1(C(=O)NCCN2CCOCC2)N=C(c2ccc(OCCCO)cc2)O[C@H]1c1ccccc1N=[N+]=[N-]`, for which the z-score in experiment [1] is -0.854; in experiment [2] it was -0.318 (inactive); in experiment [3], -0.739 (inactive); in experiment [5], 1.57 (inactive); in [6], 0.145 (inactive); in [7], 1.73 (inactive). Moreover, the z-score in experiment [8] is 1.08 (inactive); in experiment [9], -1.85. The composite z-score in experiment [4] was 0.345 (inactive); in experiment [10], 0.317.
Take `CC=CC(O)C1C=CC2C(=O)N(c3ccccc3)C(=O)C2N1Nc1ccc(C(C)C)cc1` (stereo not given): the z-score in experiment [1] is -1.76; in experiment [2], 0.474 (inactive); in experiment [3], -0.785 (inactive); in [5] it was 0.518 (inactive); in [6], 1.11 (inactive); in [7] it was -0.457 (inactive). Further, the z-score is -1.02 (inactive) in experiment [8] and -0.863 in experiment [9]. The composite z-score is 0.784 (inactive) in experiment [4] and 0.384 in experiment [10].
On to `COc1cc(C(O)C2C=CC3C(=O)N(c4ccccc4)C(=O)C3N2Nc2ccc(C#N)cc2)cc(OC)c1OC` (stereo not given), for which the z-score in [1] is -1.28; in experiment [2] it was -2.44 (inactive); in experiment [3], -1.62 (inactive); in [5], 1.36 (inactive); in [6], -0.343 (inactive); in experiment [7], -0.914 (inactive). In addition, the values for the z-score in experiment [8] and in experiment [9] were -0.386 (inactive) and -0.919, respectively. In addition, the composite z-score was 0.198 (inactive) in experiment [4] and 0.0819 in experiment [10].
Turning to `C=CCOC(=O)[C@@H]1[C@H]2C(=O)O[C@H](c3ccccc3)[C@H](c3ccccc3)N2[C@H](c2ccc(OCCOC(=O)[C@@H]3C[C@@H]4C(=O)NCC(=O)N4[C@@H]3c3cccc(OCCO)c3)cc2)[C@@]12C(=O)Nc1ccc(I)cc12`, the z-score was 0.0068 in experiment [1]; 1.24 (inactive) in experiment [2]; 0.132 (inactive) in experiment [3]; 2.17 (inactive) in experiment [5]; 1.65 (inactive) in experiment [6]; 0.451 (inactive) in [7]. Further, the z-score in experiment [8] was 0.17 (inactive); in [9], 0.487. For the same compound, the composite z-score in experiment [4] was -0.173 (inactive); in experiment [10], 0.0586.
Turning to `COCCOC(=O)N1C(=O)[C@@]2(c3cc(C#CC4=CCCCC4)ccc31)[C@H](C(=O)NC[C@H](O)c1ccccc1)[C@H]1C(=O)O[C@H](c3ccccc3)[C@H](c3ccccc3)N1[C@@H]2c1ccc(O)cc1`, the z-score in experiment [1] is -0.789; in experiment [2] it was -0.571 (inactive); in experiment [3] it was -0.925 (inactive); in experiment [5], 1.01 (inactive); in experiment [6] it was 1.55 (inactive); in experiment [7], -0.237 (inactive). Besides, the z-score in experiment [8] is 0.174 (inactive); in experiment [9], -1.73. The composite z-score in [4] was 0.409 (inactive); in experiment [10] it was -0.02.
`O=C1O[C@H](c2ccccc2)[C@H](c2ccccc2)N2[C@H]1[C@@H](C(=O)N1CCN(c3ncccn3)CC1)[C@]1(C(=O)Nc3ccccc31)[C@H]2c1ccc(OCCO)cc1`: the z-score in [1] was 1.42; in experiment [2], 1.4 (inactive); in [3], 0.792 (inactive); in [5], 1.55 (inactive); in experiment [6] it was 1.81 (inactive); in experiment [7] it was 0.774 (inactive). For the same compound, the results for the z-score in experiment [8] and in experiment [9] were 0.0049 (inactive) and 0.368, respectively. Moreover, the composite z-score in experiment [4] is 1.12 (inactive); in experiment [10] it was 0.109.
As for `C=CCNC(=O)[C@H]1[C@@H]2C(=O)O[C@@H](c3ccccc3)[C@@H](c3ccccc3)N2[C@@H](c2ccc(O)cc2)[C@]12C(=O)N(C(=O)OCCOC)c1ccc(C#CCCO)cc12`, the z-score in experiment [1] is -0.37; in experiment [2] it was -0.385 (inactive); in experiment [3] it was 0.695 (inactive); in [5], 0.104 (inactive); in experiment [6], 0.681 (inactive); in [7], 0.261 (inactive). The results for the z-score in experiment [8] and in [9] were 0.69 (inactive) and 0.665, respectively. The composite z-score in [4] is 1.12 (inactive); in experiment [10], -0.272.
As to `CCCCC=C[C@@H](NC(=O)c1ccco1)c1ccccc1`, the z-score in experiment [1] was 1; in [2], 1.42 (inactive); in [3], 0.356 (inactive); in [5], -0.126 (inactive); in experiment [6], 0.846 (inactive); in [7] it was 0.358 (inactive). The values for the z-score in [8] and in [9] were 0.815 (inactive) and 0.223, respectively. Also, the composite z-score was 0.559 (inactive) in experiment [4] and -0.123 in experiment [10].
In the case of `Cc1ccc(S[C@]2(C(=O)NCC(C)C)CC(=O)N(Cc3ccccc3Cl)[C@@H]2c2ccc(CO)cc2)cc1`, the z-score in [1] is -0.0675; in [2], -0.511 (inactive); in experiment [3] it was 0.196 (inactive); in experiment [5], -0.205 (inactive); in [6], 0.343 (inactive); in experiment [7], -0.115 (inactive). The z-score in experiment [8] was -0.219 (inactive); in [9], 0.405. Also, the composite z-score in experiment [4] is -0.223 (inactive); in [10], 0.012.
As for `CC(C)C(=C=CC[C@H](O)c1cccc(OCCO)c1)C[C@H](O)COCc1ccccc1`, the z-score in experiment [1] is 0.685; in experiment [2], -0.535 (inactive); in [3], 0.0454 (inactive); in [5] it was 0.449 (inactive); in experiment [6], 0.194 (inactive); in experiment [7], 0.339 (inactive). The values for the z-score in [8] and in experiment [9] were 0.262 (inactive) and 0.163, respectively. Also, the composite z-score in experiment [4] was -1.25 (inactive); in experiment [10], -0.113.
As to `[N-]=[N+]=NCc1ccccc1C[C@]1(C(=O)NCC(O)CO)N=C(c2ccc(OCCCO)cc2)O[C@H]1c1ccccc1N=[N+]=[N-]` (stereo not given in full), the z-score in experiment [1] was 0.207; in experiment [2] it was 0.664 (inactive); in experiment [3], -0.403 (inactive); in experiment [5], 0.208 (inactive); in experiment [6] it was 2.8 (inactive); in experiment [7], 1.22 (inactive). For the same compound, the z-score in experiment [8] was 0.0128 (inactive); in experiment [9], -0.986. In addition, the composite z-score in experiment [4] is 1.83 (inactive); in [10], -0.0057.
